Test results: the supplement of paper PMC11732987, “Enantioselective OTUD7B fragment discovery through chemoproteomics screening and high-throughput optimisation” (Communications Chemistry, 2025)

How the values were obtained:
Test in all cases: log2 ratio of Biotin-Ahx-Ub-VS probe labelling (fragment/DMSO); higher = less target engagement (more negative = stronger competition), active = hit call of the paper (q ≤ 0.05, log2 ratio ≤ -1)
Settings in all cases: compound concentration: 200 uM; treatment time: 3 h
ALG13 = target: T1, ALG13 (UniProt Q9NP73)
T1 sequence (whole entry): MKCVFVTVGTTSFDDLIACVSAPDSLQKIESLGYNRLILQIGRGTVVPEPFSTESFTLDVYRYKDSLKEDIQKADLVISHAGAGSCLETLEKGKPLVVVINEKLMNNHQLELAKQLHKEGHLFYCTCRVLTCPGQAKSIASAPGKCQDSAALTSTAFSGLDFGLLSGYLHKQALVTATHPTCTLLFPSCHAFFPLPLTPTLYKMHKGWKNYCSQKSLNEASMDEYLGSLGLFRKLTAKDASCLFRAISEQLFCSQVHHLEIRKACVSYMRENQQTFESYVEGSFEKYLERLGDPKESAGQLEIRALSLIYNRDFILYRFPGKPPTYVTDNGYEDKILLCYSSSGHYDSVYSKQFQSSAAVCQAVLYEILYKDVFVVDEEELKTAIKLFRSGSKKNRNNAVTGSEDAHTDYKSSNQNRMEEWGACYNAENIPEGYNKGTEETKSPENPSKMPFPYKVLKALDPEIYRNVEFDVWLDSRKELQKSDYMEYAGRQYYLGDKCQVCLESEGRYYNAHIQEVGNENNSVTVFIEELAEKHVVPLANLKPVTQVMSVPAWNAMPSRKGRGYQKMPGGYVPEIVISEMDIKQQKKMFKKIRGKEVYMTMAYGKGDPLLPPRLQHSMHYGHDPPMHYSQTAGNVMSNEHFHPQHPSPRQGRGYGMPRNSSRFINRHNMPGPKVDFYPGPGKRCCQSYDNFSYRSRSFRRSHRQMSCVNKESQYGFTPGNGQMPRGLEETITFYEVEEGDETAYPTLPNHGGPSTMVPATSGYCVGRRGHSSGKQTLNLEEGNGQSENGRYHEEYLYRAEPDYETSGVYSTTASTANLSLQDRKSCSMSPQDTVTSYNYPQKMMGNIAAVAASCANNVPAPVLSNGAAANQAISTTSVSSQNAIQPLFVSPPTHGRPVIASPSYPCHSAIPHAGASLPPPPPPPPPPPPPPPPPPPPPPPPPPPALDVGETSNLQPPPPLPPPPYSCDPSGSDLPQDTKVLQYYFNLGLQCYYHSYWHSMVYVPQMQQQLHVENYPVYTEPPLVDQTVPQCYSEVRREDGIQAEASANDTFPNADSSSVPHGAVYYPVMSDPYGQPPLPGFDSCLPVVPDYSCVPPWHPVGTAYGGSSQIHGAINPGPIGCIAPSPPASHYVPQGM
Procedure, shortened: (§1)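 Lysate from HEK293T cells, 495 µg per sample in Tris/CHAPS/IGEPAL buffer with protease inhibitors, was treated for 3 h in triplicate with fragment at 200 µM or vehicle. Biotin-Ahx-Ub-VS was next added at 0.5 µM final for 1 h. The labelled DUBs were enriched with NeutrAvidin, digested with LysC and trypsin, and run by diaPASEF LC-MS/MS, with values given as average log2 fragment/vehicle ratios by unpaired t-test on global-median-normalised Spectronaut quantities of proteins with ≥2 unique peptides.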

ATXN3 = ATXN3 (UniProt P54252)
Procedure, shortened: as §1

BAP1 = target: T2, BAP1 (UniProt Q92560)
T2 sequence (whole entry): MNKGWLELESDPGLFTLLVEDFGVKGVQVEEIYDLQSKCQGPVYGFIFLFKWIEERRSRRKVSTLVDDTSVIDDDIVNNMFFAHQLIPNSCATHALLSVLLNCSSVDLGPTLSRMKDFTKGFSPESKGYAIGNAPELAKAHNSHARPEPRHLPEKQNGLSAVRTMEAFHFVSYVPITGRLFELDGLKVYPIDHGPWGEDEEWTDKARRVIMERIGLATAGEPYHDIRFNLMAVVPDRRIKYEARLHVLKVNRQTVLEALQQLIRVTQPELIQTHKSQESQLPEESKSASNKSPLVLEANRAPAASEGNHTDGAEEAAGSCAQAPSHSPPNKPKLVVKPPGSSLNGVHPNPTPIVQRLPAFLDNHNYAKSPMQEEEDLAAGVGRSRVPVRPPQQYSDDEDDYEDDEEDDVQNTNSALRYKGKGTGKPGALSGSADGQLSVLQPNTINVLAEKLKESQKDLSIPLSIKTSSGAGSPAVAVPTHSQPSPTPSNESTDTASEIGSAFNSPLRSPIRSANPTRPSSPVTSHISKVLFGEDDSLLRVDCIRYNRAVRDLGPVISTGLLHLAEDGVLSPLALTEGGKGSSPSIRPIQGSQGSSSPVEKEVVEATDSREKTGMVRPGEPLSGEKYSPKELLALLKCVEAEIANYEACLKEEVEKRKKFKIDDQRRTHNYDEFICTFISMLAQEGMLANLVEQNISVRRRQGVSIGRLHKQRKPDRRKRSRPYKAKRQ
Procedure, shortened: as §1

EIF3F = EIF3F (UniProt O00303)
Procedure, shortened: as §1

EIF3H = EIF3H (UniProt O15372)
Procedure, shortened: as §1

FAM105A = target: T3, FAM105A (UniProt Q9NUU6)
T3 sequence (whole entry): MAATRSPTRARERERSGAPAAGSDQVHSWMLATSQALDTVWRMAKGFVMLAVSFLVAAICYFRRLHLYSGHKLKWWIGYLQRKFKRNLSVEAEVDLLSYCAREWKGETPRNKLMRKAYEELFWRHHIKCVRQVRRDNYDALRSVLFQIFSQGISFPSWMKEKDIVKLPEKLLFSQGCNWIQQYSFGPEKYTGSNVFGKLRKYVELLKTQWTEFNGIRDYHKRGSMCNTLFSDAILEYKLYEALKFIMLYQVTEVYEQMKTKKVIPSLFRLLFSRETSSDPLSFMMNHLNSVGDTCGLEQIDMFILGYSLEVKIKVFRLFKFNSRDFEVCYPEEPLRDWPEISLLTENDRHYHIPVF
Procedure, shortened: as §1

OTUB1 = OTUB1 (UniProt Q96FW1)
Procedure, shortened: as §1

OTUD4 = target: T4, OTUD4 (UniProt Q01804)
T4 sequence (whole entry): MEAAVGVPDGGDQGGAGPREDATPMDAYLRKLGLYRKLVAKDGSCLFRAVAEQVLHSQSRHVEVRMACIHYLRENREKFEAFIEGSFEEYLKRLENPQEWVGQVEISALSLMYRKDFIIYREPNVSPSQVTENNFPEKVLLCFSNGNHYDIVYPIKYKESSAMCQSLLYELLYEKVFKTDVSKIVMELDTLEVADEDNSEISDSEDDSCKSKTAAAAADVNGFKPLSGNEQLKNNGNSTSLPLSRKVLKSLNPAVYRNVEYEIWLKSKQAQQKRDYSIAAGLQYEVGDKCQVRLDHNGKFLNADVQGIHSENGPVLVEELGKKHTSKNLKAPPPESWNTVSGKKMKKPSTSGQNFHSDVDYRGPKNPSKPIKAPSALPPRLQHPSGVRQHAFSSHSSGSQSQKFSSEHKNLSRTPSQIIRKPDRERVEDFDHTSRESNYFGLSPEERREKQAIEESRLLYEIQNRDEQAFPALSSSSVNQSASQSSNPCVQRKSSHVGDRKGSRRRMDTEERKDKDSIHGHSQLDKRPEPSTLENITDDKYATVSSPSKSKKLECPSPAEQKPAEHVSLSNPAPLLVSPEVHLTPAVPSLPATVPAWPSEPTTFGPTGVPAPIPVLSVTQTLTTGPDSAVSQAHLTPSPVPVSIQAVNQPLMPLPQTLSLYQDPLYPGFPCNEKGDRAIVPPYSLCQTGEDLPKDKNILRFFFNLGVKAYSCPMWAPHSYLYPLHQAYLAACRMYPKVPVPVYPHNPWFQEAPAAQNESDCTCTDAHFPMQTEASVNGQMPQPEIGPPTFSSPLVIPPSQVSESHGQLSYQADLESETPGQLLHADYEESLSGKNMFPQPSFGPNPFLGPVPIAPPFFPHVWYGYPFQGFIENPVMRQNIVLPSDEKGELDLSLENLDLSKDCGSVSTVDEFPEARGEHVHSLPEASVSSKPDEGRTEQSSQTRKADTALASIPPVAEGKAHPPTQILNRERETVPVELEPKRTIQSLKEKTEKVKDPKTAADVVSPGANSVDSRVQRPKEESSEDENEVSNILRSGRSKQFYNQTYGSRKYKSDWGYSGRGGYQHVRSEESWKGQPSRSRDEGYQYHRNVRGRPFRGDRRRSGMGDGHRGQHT
Procedure, shortened: as §1

OTUD5 = target: T5, OTUD5 (UniProt Q96G74)
T5 sequence (whole entry): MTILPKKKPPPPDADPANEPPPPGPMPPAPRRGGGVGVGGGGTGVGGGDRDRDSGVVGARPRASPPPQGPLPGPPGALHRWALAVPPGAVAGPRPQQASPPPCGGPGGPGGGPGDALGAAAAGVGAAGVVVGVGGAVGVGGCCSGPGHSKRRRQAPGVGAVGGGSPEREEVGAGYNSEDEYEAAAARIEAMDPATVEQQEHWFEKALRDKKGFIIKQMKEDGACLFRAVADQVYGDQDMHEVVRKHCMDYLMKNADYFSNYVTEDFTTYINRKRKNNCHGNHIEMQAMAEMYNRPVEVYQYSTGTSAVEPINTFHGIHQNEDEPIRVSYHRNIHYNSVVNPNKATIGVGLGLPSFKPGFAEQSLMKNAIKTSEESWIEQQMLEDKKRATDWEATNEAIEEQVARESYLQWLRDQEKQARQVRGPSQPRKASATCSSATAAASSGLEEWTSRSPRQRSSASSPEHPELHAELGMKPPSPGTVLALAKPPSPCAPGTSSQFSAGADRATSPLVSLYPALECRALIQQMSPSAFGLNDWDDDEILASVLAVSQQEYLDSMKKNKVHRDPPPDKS
Procedure, shortened: as §1

Measured: log2 ratio of Biotin-Ahx-Ub-VS probe labelling

Chain of EIF3F (O00303 whole entry): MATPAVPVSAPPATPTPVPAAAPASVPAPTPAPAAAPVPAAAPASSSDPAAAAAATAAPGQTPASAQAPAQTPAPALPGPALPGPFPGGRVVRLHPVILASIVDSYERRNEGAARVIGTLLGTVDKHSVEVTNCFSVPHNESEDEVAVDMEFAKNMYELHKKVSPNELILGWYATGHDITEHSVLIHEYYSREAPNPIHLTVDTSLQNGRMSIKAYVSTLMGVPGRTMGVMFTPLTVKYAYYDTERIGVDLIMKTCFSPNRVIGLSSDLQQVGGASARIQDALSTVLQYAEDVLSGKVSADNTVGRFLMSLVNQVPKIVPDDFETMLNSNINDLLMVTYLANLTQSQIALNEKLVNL
Chain of EIF3H (O15372 whole entry): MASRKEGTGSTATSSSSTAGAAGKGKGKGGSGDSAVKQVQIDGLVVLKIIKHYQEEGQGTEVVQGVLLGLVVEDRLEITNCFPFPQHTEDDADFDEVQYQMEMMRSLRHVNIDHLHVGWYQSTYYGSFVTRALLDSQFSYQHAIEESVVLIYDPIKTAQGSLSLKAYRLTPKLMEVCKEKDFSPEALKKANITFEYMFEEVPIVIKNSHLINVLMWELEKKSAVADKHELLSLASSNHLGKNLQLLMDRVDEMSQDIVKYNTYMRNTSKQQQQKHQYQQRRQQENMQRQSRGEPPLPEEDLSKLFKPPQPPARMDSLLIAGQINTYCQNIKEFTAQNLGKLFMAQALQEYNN
Chain of ATXN3 (P54252 whole entry): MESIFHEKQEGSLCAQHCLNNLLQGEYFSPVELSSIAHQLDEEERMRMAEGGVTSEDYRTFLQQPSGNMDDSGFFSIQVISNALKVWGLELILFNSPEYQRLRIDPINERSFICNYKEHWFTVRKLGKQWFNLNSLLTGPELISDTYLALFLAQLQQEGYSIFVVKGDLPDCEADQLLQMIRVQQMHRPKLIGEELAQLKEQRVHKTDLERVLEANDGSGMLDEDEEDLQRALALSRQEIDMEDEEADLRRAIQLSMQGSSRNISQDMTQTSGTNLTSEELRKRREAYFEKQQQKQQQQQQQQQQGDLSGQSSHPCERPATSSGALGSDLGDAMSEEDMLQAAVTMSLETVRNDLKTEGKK
Chain of OTUB1 (Q96FW1 whole entry): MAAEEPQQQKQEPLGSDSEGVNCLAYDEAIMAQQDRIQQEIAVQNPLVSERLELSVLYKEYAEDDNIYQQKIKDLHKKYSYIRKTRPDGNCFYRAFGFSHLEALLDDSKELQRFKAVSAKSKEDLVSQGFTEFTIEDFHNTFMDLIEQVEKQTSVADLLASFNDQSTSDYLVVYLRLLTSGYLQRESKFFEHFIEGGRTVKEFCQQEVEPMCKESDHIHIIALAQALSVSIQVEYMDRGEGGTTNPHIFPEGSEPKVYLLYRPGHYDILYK

O=C(CCl)NCc1cccc(F)c1
inactive: ALG13 -0.54 | ATXN3 -0.297 | EIF3F -0.186 | EIF3H 0.138 | FAM105A 0.303 | OTUB1 -0.181 | OTUD4 -0.316 | OTUD5 -0.429
active: BAP1 -2.76
